High-throughput results deposited in PubChem BioAssay by National Center for Advancing Translational Sciences (NCATS).
The full list was thinned out, with hits kept by preference.
ClpP mod = qHTS Assay for Activators of ClpP; hit rate 1.9% among 340,000; Potency, µM (titrated, usually from 57.5 µM), for inactives: top-dose activity change, negative = active; ATP-dependent Clp protease proteolytic subunit (Bacillus subtilis (strain 168)), P80244; AID 651965, 2013; purified B. subtilis ClpP, FRET peptide cleavage, 20 min; active = well fitted falling curve with a large enough effect; inconclusive = small, poorly fitted or top-dose-only effect; inactive = no such curve, though single readings can be large or run the other way; also: the source files actives as falling curves though it sought activators and does not explain the sign; nearly all actives have a fitted effect of over 65% in size
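Purified B. subtilis ClpP, 10 microg/mL final in Tris/HCl pH8 with KCl, BSA, glycerol and Tween-20, cleaved an Abz/nitrotyrosine-quenched decapeptide. Fluorescence (ex 320, em 430) was read at 0 and 20 min at room temperature. Delta was normalized to 5.8 microM ADEP and DMSO/no-enzyme controls.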
GALK inhibitor = inhibitors of human galactokinase; Purified GALK, Kinase-Glo residual ATP luminescence; AID 1868; hit rate 0.007% among 270,000; Potency, µM (series often up to 57.5 µM), without a hit: at the highest dose activity change, negative = inhibition, actives largely listed as inhibitors; also: % is scaled to controls: 0 for no effect and ±100 for the full control effect
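Galactose (100 uM) and ATP (35 uM) were turned over by 5 nM GALK for 1 h at RT. Kinase-Glo Plus then converted the remaining ATP into a luminescent signal.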
Eya2 inh = blocks the phosphatase activity of human Eya2; O00167; recombinant Eya2, OMFP fluorescence dephosphorylation (OMFP is methylfluorescein phosphate); Potency, µM (titrated, usually from 76.9 µM), for the others: at the highest dose activity, negative = inhibition, usual class: inhibitors; hit rate 0.006% among 330,000; also: % is scaled to controls: 0 for no effect and ±100 for the full control effect
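Eya2 (0.2 uM) preincubated 10 min at ambient with compound, then OMFP substrate added at 50 uM; 10 min reaction in 50 mM HEPES pH 7.5, 50 mM NaCl, 5 uM MgCl2, 0.05% BSA, 1 mM DTT. Fluorescence read at Ex 485/Em 525 nm.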
USP2a inh = inhibitors of human ubiquitin-specific protease USP2a; O75604; USP2 core, Ub-CHOP2 coupled fluorogenic reporter, 485/531; Potency, µM (top dose mostly 38.3 µM), for inactives: at the top dose activity change, negative = inhibition, usual class: inhibitors; hit rate 0.01% among 330,000; AID 463254;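 also: plate controls were DMSO wells for no effect and full inhibition by NEM control for full effect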
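USP2 core (10nM final) preincubated 30min RT with compound in 20mM Tris-HCl pH 8.0, 2mM CaCl2, 2mM beta-mercaptoethanol, 0.05% CHAPS; 25nM Ub-CHOP2 plus 25nM reporter substrate added, fluorescence (Ex485/Em531) read after 60min.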
* marks the source's active call; other numbers are inactive results; ? = inconclusive; / = no result shown. Unless noted, calls follow the shape of the dose curve; as a rule, active = well fitted inhibition curve with a large enough effect; inconclusive = small, poorly fitted or top-dose-only effect, or effect the other way; inactive = flat fitted curve, though single readings scatter. Potency is read from the fitted curve at half-maximal effect.

SMILES	ClpP mod	GALK inhibitor	Eya2 inh	USP2a inh
CCOC(=O)CCc1c(C)c2ccc(OCC(=O)N3CCOCC3)c(C)c2oc1=O	10µM*	-1.9%	5.0%	-1.4%
COc1ccc(-c2ncccc2OC(=O)C23CC4CC(CC(C4)C2)C3)cc1	25.1µM*	0.9%	-5.9%	3.7%
N#Cc1c(C(F)(F)F)cc(-c2ccco2)nc1SCc1ccccn1	31.6µM*	2.8%	/	/
CCOc1ccc(-c2cn3c(n2)sc2cc(C(=O)NCCCc4ccccc4)ccc23)cc1	13.0%	/	/	/
COC(=O)c1ccccc1NC(=O)C1CC=CCC1C(=O)O (stereo not given)	22.4µM*	-1.6%	1.3%	-0.9%
CC1CN(C(=O)c2cc3c(=O)n4ccccc4nc3s2)CC(C)O1 (stereo not given)	17.8µM*	0.3%	-18.6%	1.2%
O=C(Nc1cccc(-c2cn3cccnc3n2)c1)c1ccc2c(c1)OCO2	28.2µM*	-2.8%	-6.5%	1.0%
O=C(NCCN1CCCC(O)C1)c1cc(COc2ccc(F)cc2Cl)on1 (stereo not given)	0.5%	7.2%	10.0%	1.2%
COc1ccc2[nH]c(=O)c(C(c3nnnn3C3CCCC3)N(C)C3CCCCC3)cc2c1 (stereo not given)	?	-3.0%	3.5%	3.6%
COc1ccc(C(=O)O)cc1S(=O)(=O)NC(C)(C)C	-0.7%	6.7%	-3.4%	2.3%
COc1cccc(NC(=O)CN(C)C(=O)c2cc3ccccc3cc2OC)c1	?	/	7.2%	-0.3%
CCNc1nc(NCC)nc(NC(N)=S)n1	28.2µM*	8.9%	8.3%	1.2%
CCCOc1ccccc1-c1nc2c([nH]1)c(=O)[nH]c(=O)n2C	31.6µM*	-0.5%	11.6%	1.9%
CSc1nnc(-c2cc(-c3ccc(C)cc3)nc3ccccc23)o1	35.5µM*	0.3%	-3.7%	1.4%
CCC(CC)C(=O)Nc1nnc(-c2cccs2)s1	25.1µM*	-1.3%	-3.5%	-2.0%
CCN(CC)C(=O)CSc1nc(-c2ccco2)cc(C(F)(F)F)c1C#N	31.6µM*	-0.2%	-2.5%	0.1%
CC1=CC(C)(C)Nc2ccc(C)cc21	31.6µM*	3.2%	10.0%	1.9%
O=C(N/N=C/c1cccs1)c1ccc2ccccc2c1	-5.1%	-8.2%	-5.7%	0.8%
COc1cc(/C=C/C(=O)O)cc(S(=O)(=O)NCCCO)c1OC	28.2µM*	2.7%	6.4%	8.5%
O=C(O)c1ccccc1OC(=O)C12CC3CC(CC(C3)C1)C2	/	4.2%	10.0%	3.7%
Cc1cc(C)n2nc(SCC(=O)N3CCCC3)nc2n1	1.2%	/	6.6%	0.8%
CCCCNCc1cc(OC)c(OCC(N)=O)cc1Br	1.5%	-3.3%	7.5%	2.4%
CCN1c2ccccc2-c2nc3ccccc3n2C1c1cccnc1 (stereo not given)	31.6µM*	0.4%	-13.8%	-6.0%
Cc1ccccc1C(=O)N1CC(=O)Nc2ccc(F)cc2C1c1ccc(F)cc1 (stereo not given)	31.6µM*	1.3%	-1.1%	1.1%
O=C(Nc1cccc(F)c1)c1cccnc1N1CCOCC1	-2.5%	-0.6%	3.1%	-1.3%
SMILES	ClpP mod	GALK inhibitor	Eya2 inh	USP2a inh
CC(C)(C)C(=O)Nc1ccccc1C(=O)NCc1ccco1	-5.6%	2.0%	-1.4%	3.5%
O=C(COC(=O)/C=C/c1ccc(F)cc1)Nc1cccc(S(=O)(=O)N2CCCC2)c1	0.8%	13.1%	3.7%	4.1%
N#Cc1ccc(C23CC4CC(CC(C4)C2)C3)[nH]c1=O	15.8µM*	4.2%	3.9%	-1.0%
COc1cc(Nc2nc(SCc3ccc(Cl)cc3)nc3ccccc23)cc(OC)c1	35.5µM*	/	/	/
Cc1ccc(-c2nc3cccnc3s2)cc1NS(=O)(=O)c1ccc2c(c1)OCCO2	-24.8%	-0.9%	10.5%	-6.5%
O=C(O)Cn1c(=O)n(Cc2ccccc2)c2ccccc21	-2.5%	0.0%	4.9%	0.4%
CCOc1ccc(C(=O)O)cc1OC	-12.3%	-0.2%	7.8%	1.6%
O=C(O)c1ccc2cc[nH]c2c1	15.8µM*	6.3%	16.9%	-1.5%
Cc1ccc(C2NC(=O)c3ccccc3N2)s1 (stereo not given)	28.2µM*	-3.6%	12.1%	2.2%
COc1ccc(-c2ocnc2C(=O)Nc2ccccc2N2CCCCC2)cc1	31.6µM*	-2.6%	-6.4%	-1.4%
COc1cc(-c2nc(-c3cccc(C)c3)no2)cc(OC)c1OC	-25.3%	0.9%	-3.4%	-0.2%
c1ccc2c(c1)ccc1ccccc12	-28.5%	/	1.6%	-1.2%
Cc1cc(C)n2nc(SCC(=O)N3CCN(c4ccccc4)CC3)nc2n1	31.6µM*	/	6.5%	-1.1%
COc1ccc(C2c3c(n(C)c4ccccc34)C(=O)N2CC(=O)Nc2ccc(C)c(Cl)c2)cc1 (stereo not given)	-25.1%	/	/	/
O=C(NC(=S)NCc1ccccc1)C1CCCCC1	12.6µM*	-3.7%	-10.1%	4.4%
Oc1c(C=NCc2ccc(F)cc2)[nH]c2ccc(Br)c(Cl)c12	/	-0.3%	-9.0%	-0.8%
COc1ccc(CC(=O)N2CCN(c3ccc(C4=NNC(=O)CC4C)cc3)CC2)cc1 (stereo not given)	28.2µM*	/	0.4%	1.2%
Cc1nc2c(C(=O)NCc3ccc4c(c3)OCO4)c[nH]n2c(=O)c1Cl	31.6µM*	1.0%	-8.1%	0.3%
Cc1cc(C)n(-c2ncnc3sc(C)c(C)c23)n1	31.6µM*	-0.3%	11.9%	0.9%
Cc1nc(Cl)c(N=Cc2cccc([N+](=O)[O-])c2)c(Cl)n1	/	13.4%	-1.2%	1.9%
COc1cccc2[nH]c3c(N4CCCCC4)ncnc3c12	28.2µM*	2.6%	0.6%	1.2%
COc1ccc(C(=O)NC2CCN(C(=S)Nc3ccccc3C)CC2)cc1	/	0.1%	2.4%	0.9%
O=C(Nc1ccc(N2CCOCC2)cc1)C1CCCN(S(=O)(=O)c2ccccc2)C1 (stereo not given)	-2.0%	3.2%	0.5%	2.6%
Cc1[nH]c(=O)c(C#N)c2c1CCCC2	28.2µM*	1.6%	-15.2%	-1.2%
COc1ccc(C(CNC(=O)Cc2ccc3ccccc3c2)N(C)C)cc1 (stereo not given)	/	-0.6%	15.4%	0.0%
Cc1c(C(=O)NCc2cccc(Cl)c2)sc2nc[nH]c(=O)c12	22.4µM*	/	/	/
COC(=O)c1[nH]c2ccc(C)cc2c1NC(=O)CN1CCc2cc(OC)c(OC)cc2C1	?	3.5%	1.7%	6.3%
Cc1ccc(-c2ccccc2NC(=O)C2C3C=CC(C3)C2C(=O)O)o1 (stereo not given)	25.1µM*	-2.0%	-17.8%	-1.7%
